# Results: PubChem BioAssay (Tox21)
# Unmarked numbers belong to inactive results. Calls come from the whole dose curve; as a rule, active = well fitted curve in the direction sought with a large enough effect in the repeat runs; inconclusive = weak or mixed curves; inactive = no such curve, though single readings can be large; an effect the other way counts as inactive or inconclusive. Inconclusive results are not listed.
# Assay: Caspase-3/7 induction in CHO-K1 cells by small molecules, qHTS cell viability counter screen (AID 1346979); note: nearly all actives have a fitted effect of over 35% in size
# Conditions: CellTiter-Fluor fluorescence, 17 h; series mostly up to 92.4 µM; activity change, negative = cytotoxicity: at the top concentration
# Outline: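 Viability readout by fluorescence (CellTiter-Fluor) on wild-type CHO-K1 cells exposed for 16hr at 37C and 5% CO2 to compounds delivered in DMSO; reagent incubated 1hr before reading.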
# % is set by controls: 0 for no effect and ±100 for the full control effect.
row,SMILES,"activity change, negative = cytotoxicity"
1,CC1=CC(=O)CCC1,5.8%
2,COc1cccc(Br)c1,3.83%
3,CC(C)(O)Cc1ccccc1,-1.68%
4,CCN(CC)C(=O)c1ccc(O)c(OC)c1,0.275% [at 42.5 µM]
5,CCO[Si](C)(OCC)OCC,9.6%
6,COC(=O)CCCCCCCCC(=O)OC,4.06%
7,CCC(=O)Nc1cccc(N)c1,8.22%
8,Nc1cc(C(Cl)=C(Cl)Cl)c(S(N)(=O)=O)cc1S(N)(=O)=O,2.84% [at 42.5 µM]
9,CCCCCCCCCCCCCCCCCC(=O)OCCCCCCCCCCCCCC(C)C,-0.124%
10,NC(=O)c1ncn([C@@H]2O[C@H](CO)[C@@H](O)[C@H]2O)c1N,9.97% [at 42.5 µM]
11,CCCCCCCCCCC1CO1 (centres undefined),-1.23%
12,NS(=O)(=O)c1cc2c(cc1Cl)NC(CSCc1ccccc1)=NS2(=O)=O,6.17% [at 42.5 µM]
13,CCc1cc(S(=O)(=O)O)c2cc(C(C)C)cccc1-2,-7.78% [at 42.5 µM]
14,OCC(O)[C@@H](O)[C@H](O)[C@H](O)CO[C@H]1O[C@H](CO)[C@@H](O)[C@H](O)[C@H]1O (some centres undefined),5.53%
15,C=CCOCC(O)CS(=O)(=O)O (centres undefined),0.225%
16,CCCCCCCCCCCCCCC,0.977%
17,C=CCOc1nc(OCC=C)nc(OCC=C)n1,3.42%

# Assay: Caspase-3/7 induction in CHO-K1 cells by small molecules, qHTS assay (AID 1346980); note: nearly all actives have a fitted effect of over 15% in size
# Conditions: CHO-K1 caspase-3/7 induction, Caspase-Glo luminescence, 17 h; series mostly up to 92.4 µM; caspase-3/7 activation: at the top concentration
# Outline: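 Luminescent Caspase-Glo 3/7 read (30min, room temperature) quantified apoptosis induction. Cells were wild-type CHO-K1, treated with compound for 17hr at 37 C and 5% CO2.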
row,SMILES,caspase-3/7 activation
1,NCCNC(=O)c1ccc(Cl)cn1,0.524% [at 42.5 µM]
2,CC1CCN(CCCC(=O)c2ccc(F)cc2)CC1,0.0992% [at 42.5 µM]
3,OCCN1C[C@H](O)[C@@H](O)[C@H](O)[C@H]1CO,-0.303% [at 42.5 µM]
4,CCCCCCC(CCCCCCCCCCC(=O)OCC(COC(C)=O)OC(C)=O)OC(C)=O (centres undefined),-0.0042% [at 42.5 µM]
5,NC(=O)CCCCC1CCSS1 (centres undefined),-0.0477% [at 42.5 µM]
6,COc1cc(O)cc(O)c1,-0.797% [at 42.5 µM]
7,C#CC(O)C(CC)CCCC (centres undefined),-0.24%
8,O=C1OC(=O)c2cc([N+](=O)[O-])ccc21,-0.114%
9,COCCOC(=O)CC#N,-0.128%
10,c1ccc(CCCc2ccccn2)cc1,0.876%
11,CNc1ncnc2nc[nH]c12,0.0879%
12,N#CCN(CC#N)CCN(CC#N)CC#N,-1.12%
13,Nc1nc2c(ncn2CCC(CO)CO)c(=O)[nH]1,1.3% [at 42.5 µM]
14,CCCCCCCCCCCCI,0.0327%
15,CCC(C)OC(=O)N1CCCCC1CCO (centres undefined),-0.723%
16,CC(C)(C)C(=O)/C=C/c1ccc(Cl)cc1,0.159%
17,CC(C)(C)N(CCO)CCO,-2.35%
18,C=CC(=O)OCCCCCC,0.605%
19,NS(=O)(=O)c1cc2c(cc1C(F)(F)F)NC(Cc1ccccc1)NS2(=O)=O (centres undefined),-0.023% [at 42.5 µM]

row,SMILES,caspase-3/7 activation
1,CC1=CC(=O)CCC1,0.707%
2,CCCc1ccc(N)cc1,2.6%
3,COc1cccc(Br)c1,-0.457%
4,CC(C)(O)Cc1ccccc1,0.277%
5,CCN(CC)C(=O)c1ccc(O)c(OC)c1,0.543% [at 42.5 µM]
6,CCO[Si](C)(OCC)OCC,-0.003%
7,COC(=O)CCCCCCCCC(=O)OC,0.272%
8,CCC(=O)Nc1cccc(N)c1,-1.07%
9,Nc1cc(C(Cl)=C(Cl)Cl)c(S(N)(=O)=O)cc1S(N)(=O)=O,-0.169% [at 42.5 µM]
10,CCCCCCCCCCCCCCCCCC(=O)OCCCCCCCCCCCCCC(C)C,0.54%
11,NC(=O)c1ncn([C@@H]2O[C@H](CO)[C@@H](O)[C@H]2O)c1N,2.07% [at 42.5 µM]
12,CCCCCCCCCCC1CO1 (centres undefined),-1.88%
13,NS(=O)(=O)c1cc2c(cc1Cl)NC(CSCc1ccccc1)=NS2(=O)=O,3.2% [at 42.5 µM]
14,CCc1cc(S(=O)(=O)O)c2cc(C(C)C)cccc1-2,0.758% [at 42.5 µM]
15,OCC(O)[C@@H](O)[C@H](O)[C@H](O)CO[C@H]1O[C@H](CO)[C@@H](O)[C@H](O)[C@H]1O (some centres undefined),0.144%
16,C=CCOCC(O)CS(=O)(=O)O (centres undefined),-0.321%
17,CCCCCCCCCCCCCCC,-0.107%
18,C=CCOc1nc(OCC=C)nc(OCC=C)n1,0.578%
